Measurements reported in PubChem BioAssay AID652067 (The Scripps Research Institute Molecular Screening Center, 2013).
Several values for one entry are separate records, joined by “and”; a condition that tells them apart may be missing. Equal entries are not always repeated. Hit rate of the full screen: of about 370,000 compounds, about 5,400 (1.5%) were called active. This is one part of a sample in which actives are shown more often than they occur.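 Rule for the calls: active = activation above the mean of all tested compounds plus 3 SD (cut at about 5.5% in these data); inactive = the rest.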 More than one record can exist for a structure, and the calls need not agree.

test system: DAF-12 nuclear receptor (Haemonchus contortus); assay: H. contortus DAF-12 nuclear receptor activators, primary screen, cell-based, luminescence, HEK293, lit1-tk-luc reporter (AID 652067); settings: HEK293 hcDAF-12 lit1-tk-luc reporter, at 6.8 µM, stronger effect = higher value, 0% DMSO, 100% Δ7-dafachronic acid;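 note: 100% = response to 3 µM Δ7-dafachronic acid high control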

SMILES	activation
Cc1ccc2cccc(OCCCOc3ccccc3CO)c2n1	-0.62% (inactive)
O=C(CSc1nnc(COc2ccccc2)n1Cc1ccco1)c1ccc2ccccc2c1	-2.67% (inactive)
CCOc1ccc(NC(=O)C2CCCN(C(=O)Nc3ccccc3)C2)cc1 (stereo not given)	-0.89% (inactive)
CN(C)c1ccnc2sc(C(=O)c3ccccc3)c(N)c12	6.4% (active)
COc1ccc(OC)c(-n2c(=S)[nH]c3cc(C(=O)N4CCCCC4)ccc3c2=O)c1	-1.94% (inactive)
CC(C)n1c(NCc2c[nH]c3ccccc23)nc2ccccc21	1.49% (inactive)
CC(=O)Nc1cccc(C(=O)OCC(=O)NCc2cc(C)c(O)c(C)c2)c1	1.87% (inactive)
Cn1c(SCC(=O)c2cccs2)nnc1-c1ccco1	0.02% (inactive)
C=C(C)C#CC(Cc1ccccc1)N(CC1CC1)/C(N)=N/C(=O)OCc1ccccc1 (stereo not given)	-4.1% (inactive)
Cn1ncc([N+](=O)[O-])c1C(=O)Nc1cc(Cl)ccc1Cl	-1.09% (inactive)
O=C(Nc1ccn(Cc2ccccc2)n1)c1cccc(F)c1	8.2% (active)
Cc1ccc(-n2c(SCC(=O)Nc3ccc(S(=O)(=O)Nc4nccs4)cc3)nnc2-c2cccnc2)cc1	-2.17% (inactive)
CC(C)(C)c1ccc(S(=O)(=O)NCC2CCN(C(=O)C(=O)c3cc4ccccc4o3)CC2)cc1	-1.1% (inactive)
Cc1cccc(NC(=O)c2ccc3ccccc3n2)n1	9.6% (active)
CSc1ncccc1C(=O)OCC(=O)N1CCOCC1	-1.11% (inactive)
Cc1nc2ccc(C(=O)N3CCN(C(=O)C(C)(C)C)CC3)cc2n1C1CCCC1	-2.87% (inactive)
O=C(Nc1cccc2cccnc12)c1cccc(Cl)c1	5.97% (active)
Nc1ncnc2c1ncn2[C@@H]1O[C@H](C(=O)N[C@@H](CCc2ccccc2)C(=O)NCC(=O)N2CCOCC2)[C@@H](O)[C@H]1O	-0.25% (inactive)
O=C(Nc1ccc2ccccc2c1)Nc1ccc2snnc2c1	-0.5% (inactive)
CCOC(=O)c1cccc(NC(=O)CN(C)S(=O)(=O)c2ccc(-c3cocn3)s2)c1	-1.38% (inactive)
C[C@@H]1ON(C)[C@H]2C[C@H]3c4cc(N5CCOCC5)ccc4CCN3C[C@@H]12	-1.8% (inactive)
CC(=NNC(N)=O)c1ccc(Cl)c(-n2cccc2)c1	0.37% (inactive)
Cc1c(Br)c([N+](=O)[O-])nn1CC(=O)N1CCN(Cc2ccccc2)CC1	-0.25% (inactive)
CC(=O)Nc1cccc(C(=O)OCC(=O)c2ccc3c(c2)OCO3)c1	8.29% (active)
O=[N+]([O-])c1cc([N+](=O)[O-])c2cccnc2c1O	3.46% (inactive)
CCOC(=O)C1=C(C(=O)OCC)C2N(Cc3ccc(C#N)cc3)c3ccccc3[C@@]23C[C@@H](C(=O)OC)N(S(=O)(=O)c2ccc(F)cc2)C3=N1 (stereo not given in full)	0.61% (inactive)
COc1cc(/C=C(\C#N)C(=O)Nc2ccc3ccccc3c2)c([N+](=O)[O-])cc1OC	5.84% (active)
Cc1cccc2c1N(CCOc1ccccc1)C(=O)C2=O	-2.22% (inactive)

SMILES	activation
CC(=O)C1=C(C)N(Cc2ccc(Cl)cc2)C(=S)NC1c1ccc(F)cc1 (stereo not given)	0.56% (inactive)
CCOCCCNC(=O)C(NC(=O)CNC(=O)c1ccccc1)c1ccc(C)cc1 (stereo not given)	-0.9% (inactive)
OC(COc1ccc2ccccc2c1)CN1CCOCC1 (stereo not given)	7.54% (active) and 3.73% (inactive)
Cc1cc(C(F)(F)F)c(C#N)c(SCC(=O)NC2CC2)n1	-2.02% (inactive)
N[C@@H](Cc1ccccc1)C(=O)N1CCC(C(=O)NCC(=O)Nc2ccc(F)cc2)CC1	8.85% (active)
C[C@H](C(=O)N(C)c1ccccc1)[C@@H](O)c1ccc(Cl)cc1	-1.63% (inactive)
Cc1cc(C(=O)NN=C/C=C/c2ccco2)n[nH]1	-0.38% (inactive)
O=C(N[C@H](C(=O)N1CCC[C@H]1C(=O)NCCc1ccccc1Cl)c1ccccc1)c1ccccc1	-0.38% (inactive)
COC(=O)C1CN(Cc2ccc(F)cc2)CCS(=O)(=O)N1Cc1ccc(Cl)cc1 (stereo not given)	-1.27% (inactive)
NC(=S)NN=Cc1ccc(OC(=O)COc2cc(Cl)c(Cl)cc2Cl)cn1	-1.62% (inactive)
Brc1ccc(C2CC(c3ccccc3)=Nc3ccccc3N2)cc1 (stereo not given)	4.68% (inactive)
CC(=O)c1cccc(NC(=O)COc2ccc(S(=O)(=O)N3CCOCC3)cc2)c1	-0.45% (inactive)
COc1ccc(CN2C/C(=C/c3ccccc3)N3C(=O)C[C@@H](c4ccccc4)N=C23)c(OC)c1	-1.56% (inactive)
COc1ccc(C2CC(c3ccccc3)=NN2C(=O)c2ccc(Cl)c([N+](=O)[O-])c2)cc1 (stereo not given)	0.35% (inactive)
CN1C(=O)/C(=N/OC(=O)c2ccccc2Br)c2ccccc21	-0.66% (inactive)
Cc1ccc(-n2c(SCC(=O)Nc3ccc(S(=O)(=O)Nc4nccs4)cc3)nnc2-c2ccccn2)cc1	-0.18% (inactive)
O=C(CSc1nnc(Cc2ccccc2)n1-c1ccccc1)N1CCOCC1	-0.92% (inactive)
CCOCc1nnc(NC(=O)CCC2CCCCC2)s1	-1.11% (inactive)
CC(=O)Nc1ccc(S(=O)(=O)NC2Cc3ccccc3C2)cc1	-1.07% (inactive)
Oc1cccc2ccc(/C=C/c3ccc(Br)s3)nc12	10.2% (active)
COc1cc(SC)ccc1C(=O)Nc1nc(C)cs1	-4.3% (inactive)
COC(=O)C1CN(CC(C)C)CCS(=O)(=O)N1Cc1ccc(C)cc1 (stereo not given)	-1.58% (inactive)
Nc1ncnc2c1ncn2[C@@H]1O[C@H](C(=O)N[C@@H](CCc2ccccc2)C(=O)N2CCCN(Cc3cccs3)CC2)[C@@H](O)[C@H]1O	-0.84% (inactive)
Cn1cccc1C(=O)N1CCc2ccccc2C1	0.07% (inactive)
COc1ccccc1C(=O)NC(=O)COC(=O)C1CC1	0.43% (inactive)
O=C(C1CCCN1S(=O)(=O)c1ccccc1)N1CCc2ccccc2C1 (stereo not given)	-0.91% (inactive)
CCCCn1c(N)c(N(CC(C)C)C(=O)c2cccc(S(=O)(=O)N3CC(C)OC(C)C3)c2)c(=O)[nH]c1=O (stereo not given)	6.01% (active)
